# Bioassay records from PubChem BioAssay.
# GLP1R inv ag: acts as inverse agonist at human GLP-1 receptor. HEK293 GLP-1R CRE-luciferase, luminescence, 24 h; GLP-1R form is constitutively active. Potency, µM (titrated, usually from 38.3 µM), inactives show at the top dose activity change, negative = inhibition, hits mostly inhibitors. 410,000 tested, 1.6% active. AID 624417; note: % is set by controls: 0 for no effect and ±100 for the full control effect; nearly all actives have a fitted effect of over 55% in size
#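 Readout was luciferase luminescence, measured 12 min after detection reagent at room temperature. Beforehand, GLP-1R reporter HEK293 cells had sat 12 h, then received compounds for 24 hr at 37 deg C.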
# PTHR1 agonist: PTHR1 (human) receptor agonism | 410,000 tested, 0.075% active | Potency, µM (top dose mostly 115 µM), for the others: top-dose activation, actives largely listed as activators | HEK293 GP2 PTHR1 cells, GloSensor cAMP luminescence, 1 h | AID 743266; note: nearly all actives have a fitted effect of over 55% in size
# Target sequence (Q03431 whole entry, looked up): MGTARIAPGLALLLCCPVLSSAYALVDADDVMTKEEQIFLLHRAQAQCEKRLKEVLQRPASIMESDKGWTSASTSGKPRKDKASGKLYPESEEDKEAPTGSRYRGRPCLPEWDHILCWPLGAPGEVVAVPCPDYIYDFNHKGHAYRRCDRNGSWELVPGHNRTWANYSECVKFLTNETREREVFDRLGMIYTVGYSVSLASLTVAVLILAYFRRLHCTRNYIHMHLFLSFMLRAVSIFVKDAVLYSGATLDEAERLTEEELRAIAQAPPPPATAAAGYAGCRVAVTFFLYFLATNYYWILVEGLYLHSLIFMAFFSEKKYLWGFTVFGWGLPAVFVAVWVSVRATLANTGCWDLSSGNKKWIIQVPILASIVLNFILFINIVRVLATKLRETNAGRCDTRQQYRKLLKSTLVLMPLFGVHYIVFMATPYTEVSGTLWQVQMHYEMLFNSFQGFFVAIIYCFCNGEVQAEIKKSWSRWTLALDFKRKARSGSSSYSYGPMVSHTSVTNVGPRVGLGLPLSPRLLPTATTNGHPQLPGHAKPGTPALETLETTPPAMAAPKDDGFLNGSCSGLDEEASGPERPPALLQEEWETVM
#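 HEK-293-derived GP2 cells expressing PTHR1 and a GloSensor cAMP reporter, 3,000/well, plated overnight, given luciferin plus IBMX (each 0.5 mM as added) for 1 h at 37 °C, then compound for 1 h at 37 °C. Luminescence was read after 15 min at room temperature.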
# GLP1R ag: agonists of human GLP-1 receptor; Potency, µM (doses to about 45.6 µM), for inactives: at the highest dose activation, actives largely listed as activators; HEK293 GLP-1R CRE-luciferase, luminescence, 4-6 h; cells express a hypersensitive GLP-1R form; AID 624172; 380,000 tested, 0.007% active; P43220; note: % of control where 0% means no effect
# HEK293 tox: cytotoxicity counter-screen for GLP-1 receptor inverse agonists | HEK293 cAMP-luciferase reporter cells, luminescence, 24 h | Potency, µM (doses to about 38.3 µM), without a hit: at the top dose activity change, negative = inhibition, hits mostly inhibitors | 410,000 tested, 0.13% active | AID 624418;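 note: loss of luciferase light is scored as toxicity; % is set by controls: 0 for no effect and ±100 for the full control effect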
#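 Compound-treated cells are incubated 24 hr at 37 deg C under 5% CO2 after a 12 hour attachment period, then luciferase detection reagent is added and luminescence is measured following 12 min at room temperature; lowered signal indicates toxicity.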
# Numbers without * were called inactive; i = inactive; ? = inconclusive; / = not tested or not shown; [ ] = another dose, or the depositor's remark. Most compounds without a hit are left out; they make up all but 1.7% or so of the library. Calls come from the whole dose curve; as a rule, active = well fitted curve in the direction sought with a large enough effect; inconclusive = small, poorly fitted or top-dose-only effect, or another doubt; inactive = no such curve, though single readings can be large; an effect the other way counts as inactive or inconclusive. Potency is the fitted concentration of half-maximal effect.
SMILES,GLP1R inv ag,PTHR1 agonist,GLP1R ag,HEK293 tox
Fc1ccc(C2CC(c3ccco3)=NN2c2ccccc2)cc1 (centres undefined),6.3µM*,-14%,1%,110%
CC(C)c1nc2ccc(C(=O)NCCCN3CCN(c4ccc(F)cc4)CC3)cc2o1,?,i,/,-8%
COc1cc(OC)cc(-c2c(-c3ccc(F)cc3)c3cc(-c4cccc5[nH]ccc45)ccc3n2C)c1,5.6µM*,-30%,-5%,9%
O=[N+]([O-])c1ccc(Oc2ccc(N=C=S)cc2)cc1,/,/,-7%,/
Cc1cccc(/C=C2\Sc3ccc(C(=O)NCC4CCCO4)cc3N(C)C2=O)c1 (centres undefined),13µM*,-11%,-3%,-1%
CCOC(=O)c1cc(-c2ccccc2)n(-c2cccc(C(=O)Nc3cccc(F)c3)c2)c1C,?,-13%,/,-19%
Cc1cccc(NC(=S)N/N=C2/CCCCc3ccccc32)c1,?,i,0%,21%
Cc1ccc(NC(=O)c2ccc(CN3CC(=O)N4CCCCC4C3=O)cc2)cc1C (centres undefined),3%,-22%,/,1%
CCSc1nc2ccccc2c(OCc2ccc(Cl)cc2)c1C(=O)OC,22µM*,i,/,4%
CN(Cc1cnn(-c2ccccc2)c1)C(=O)c1cccc(S(=O)(=O)N(C)c2ccccc2)c1,10µM*,-51%,11%,-8%
Cc1ccccc1CNC(=O)c1ccc(NC(=O)c2nsc3ccccc23)cc1,-20%,-20%,/,3%
Nc1c(-c2nc(-c3ccccc3)cs2)c2ccccn2c1C(=O)c1ccc2c(c1)OCO2,6%,-3%,/,21%
O=C(Nc1cc(Cl)cc(Cl)c1)c1cc(S(=O)(=O)NC2CCCC2)ccc1F,?,-10%,/,?
COc1ccc(NC(=S)N=Nc2c(O)[nH]c3ccccc23)cc1,?,-23%,-4%,3.2µM*
CCOc1ccc(NC(=O)c2ccccn2)cc1,2µM*,-92%,-28%,-9%
COC(=O)c1[nH]c2ccc(C)cc2c1NC(=O)CN1CCCC(C)(C)C1,2.2µM*,-12%[57.5 µM],-7%,0%
C=C(C(=O)c1ccccc1)C(NC(C)(C)C)c1ccccc1 (centres undefined),5µM*,-39%,-23%,5µM*
O=C(Nc1ccc(F)cc1)c1ccc(S(=O)(=O)N2CCCC2)cc1,3%,-40%,15%,-3%
Cc1ccc(S(=O)(=O)N2CCc3cc(C(=O)Nc4c(F)cccc4F)ccc32)cc1,-17%,-3%,/,9%
CC1CCN(CC(=O)Nc2ccccc2Sc2ccccc2)CC1,4.5µM*,-17%,4%,5%
CC(=O)/C(=N/Nc1ccccc1[N+](=O)[O-])N1CCCc2ccccc21,10µM*,-8%,21%,?
Cc1cc(Cl)ccc1OCCCC(=O)N1CCN(S(=O)(=O)c2ccccc2)CC1,10µM*,i,3%,-21%
Cc1ccc(C(C(=O)NC2CCCC2)N(C(=O)Cc2cccs2)c2ccc(C)c(C)c2)o1 (centres undefined),10µM*,i,3%,-28%
CC(C)c1ccc(NC(=O)N2CCN(c3ccc(Cl)c(Cl)c3)CC2)cc1,7.9µM*,-90%,/,-23%
Cc1ccc(C(=O)N2CCC(Cc3ccccc3)CC2)cc1[N+](=O)[O-],10µM*,i,17%,-3%
SMILES,GLP1R inv ag,PTHR1 agonist,GLP1R ag,HEK293 tox
Cc1ccc(S(=O)(=O)N2CCCCC2)cc1NC(=O)CCOc1ccccc1,?,-16%,9%,4%[1.53 µM]
CCCCCCCCC[n+]1cccc2c3ccccc3ccc21,10µM*,-89%[57.5 µM],-13%,?
O=C(O)CSc1nnc(COc2ccccc2)n1-c1ccccc1,7%,i,-4%,-21%
CSc1ccc(CNC(=O)C2CCCN(S(=O)(=O)N(C)c3ccc(F)cc3)C2)cc1 (centres undefined),?,-23%,/,3%
COC(=O)c1ccccc1NC(=O)Cc1nc(-c2ccc(OC)cc2)no1,-9%,50µM*,/,-3%
O=c1c2cnn(-c3ccccc3)c2nc(-c2cccs2)n1-c1ccc(Cl)cc1,3%,-85%[57.5 µM],3%,-3%
O=c1c(-c2ccccc2)nc2ccccc2n1C(c1ccccc1)c1nc2ccccc2[nH]1 (centres undefined),1.6µM*,-44%,/,-22%
